# Screening results from PubChem BioAssay.
# Only some compounds are listed: those with a hit (about 2.1% of all), similar ones and a draw of the others.
# Giardia killer = kills Giardia lamblia; Giardia lamblia trophozoite viability; activity change, % at 7.66 µM, hits read low; actives 0.15% (n = 340,000); in the data active means activity change below about -80%; inconclusive means between about -30% and that limit;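 further: parasites exposed to compound for two days anaerobically before the ATP read; on the % scale 0 is the no-effect control and ±100 the full control effect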
#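 Each well holds 100 Giardia trophozoites and compound. After two days (48 hrs) at 37 deg C in anaerobic conditions, ATP is quantified by luminescence.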
# p53 reactivation = re-activators of mutant p53; H1299 p53-A138V BP100-luciferase reporter, luminescence, 24 h; Potency, µM (series often up to 92.2 µM), inactives show at the highest dose activity change, positive = activation, hits mostly activators; actives 0.063% (n = 320,000); further: potency means the concentration at half of the fitted maximal effect; % of control where 0% means no effect; nearly all actives have a fitted effect of over 45% in size
#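 p53-null H1299 cells stably carrying temperature-sensitive p53-A138V and a BP100-luciferase reporter were pinned with compounds (4-point, 1:5 series) and held 24 hrs at 37 deg C. Luminescence was read 10 min after detection reagent.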
# uPA generation = cell surface uPA generation inhibition | cell surface uPA generation assay, qHTS | Potency, µM (highest dose often 38.3 µM), inactives show at the top dose activity change, negative = inhibition, usual class: inhibitors | actives 0.31% (n = 330,000); active means well fitted inhibition curve with a large enough effect; inconclusive means small, poorly fitted or top-dose-only effect; inactive means no such curve, though single readings can be large or run the other way; tested in mouse RAW 264.7 cells; further: potency means the concentration at half of the fitted maximal effect; on the % scale 0 is the no-effect control and ±100 the full control effect; nearly all actives have a fitted effect of over 55% in size
# B2AR arrestin = beta2AR (human) beta-arrestin recruitment activity; actives 0.02% (n = 330,000); Potency, µM (series often up to 46.1 µM), without a hit: at the highest dose activation, hits mostly activators; AID 492947; P07550; beta-arrestin recruitment to beta2AR, cell-based reporter;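 further: potency means the concentration at half of the fitted maximal effect; 0% = DMSO controls and full agonism = EC100 isoproterenol or metaproterenol; nearly all actives have a fitted effect of over 65% in size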
# Target sequence (P07550 whole entry, looked up): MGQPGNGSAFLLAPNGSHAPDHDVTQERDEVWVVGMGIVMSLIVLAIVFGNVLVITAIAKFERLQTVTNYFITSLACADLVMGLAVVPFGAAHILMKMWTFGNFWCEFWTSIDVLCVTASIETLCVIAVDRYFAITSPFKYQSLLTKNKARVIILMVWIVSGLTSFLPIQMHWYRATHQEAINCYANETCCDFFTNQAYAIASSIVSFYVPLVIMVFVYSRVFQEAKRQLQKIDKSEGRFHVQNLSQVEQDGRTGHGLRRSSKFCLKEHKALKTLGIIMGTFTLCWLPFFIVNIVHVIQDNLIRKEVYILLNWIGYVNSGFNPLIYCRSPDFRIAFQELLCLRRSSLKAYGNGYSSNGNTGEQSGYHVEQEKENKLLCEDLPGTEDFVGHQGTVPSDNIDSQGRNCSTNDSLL
# ClpP mod = qHTS Assay for Activators of ClpP | purified B. subtilis ClpP, FRET peptide cleavage, 20 min | ATP-dependent Clp protease proteolytic subunit (Bacillus subtilis (strain 168)), P80244 | Potency, µM (titrated, usually from 57.5 µM), without a hit: at the top dose activity change, negative = active | AID 651965, 2013 | actives 1.9% (n = 340,000); active means well fitted falling curve with a large enough effect; inconclusive means small, poorly fitted or top-dose-only effect; inactive means no such curve, though single readings can be large or run the other way; further: potency means the concentration at half of the fitted maximal effect; the source files actives as falling curves though it sought activators and does not explain the sign; nearly all actives have a fitted effect of over 65% in size
# Target sequence (P80244 whole entry, looked up): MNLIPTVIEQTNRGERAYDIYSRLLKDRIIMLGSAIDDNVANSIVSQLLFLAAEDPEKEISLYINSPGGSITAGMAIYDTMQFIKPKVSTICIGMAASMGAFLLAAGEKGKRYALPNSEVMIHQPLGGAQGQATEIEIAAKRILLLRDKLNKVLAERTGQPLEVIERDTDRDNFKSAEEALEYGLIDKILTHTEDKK
#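 ClpP 10 microg/mL final, pH 8 Tris/KCl buffer with BSA, glycerol, Tween-20; compound pinned in; FRET-FV substrate; RT 20 min; Ex320/Em430; ΔFRET vs ADEP 5.8 microM, DMSO, no enzyme.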
# Mito fusion act = mitochondrial division inhibition or fusion activation; actives 0.23% (n = 320,000); S. cerevisiae fusion-defective mutant growth rescue, CellTiterGlo 48 h; Potency, µM (series often up to 46.1 µM), for inactives: at the top dose growth rescue (activation), hits mostly activators; further: potency means the concentration at half of the fitted maximal effect; % of control where 0% means no effect; nearly all actives have a fitted effect of over 45% in size
#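 Read-out: ATP-based luminescence (CellTiterGlo, 10 min ambient) reporting growth of fusion-defective ts yeast after 48 hours at 37C on glycerol/ethanol YPEG medium in the presence of compound.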
# Starred values were filed as active, the others as inactive; ? = inconclusive; / = not tested or not shown; [ ] = dose if it differs, or a comment. Unless noted, the call rests on the fitted dose curve; in most records, active means well fitted curve in the direction sought with a large enough effect; inconclusive means small, poorly fitted or top-dose-only effect, or another doubt; inactive means no such curve, though single readings can be large; an effect the other way counts as inactive or inconclusive.
SMILES,Giardia killer,p53 reactivation,uPA generation,B2AR arrestin,ClpP mod,Mito fusion act
O=C(O)c1cc2c(ccc3ccccc32)oc1=O,/,-5.5%,/,2.5%,/,5.2%
Cc1ccc(-n2ncc3c(SCc4ccccc4)ncnc32)cc1,-13.1,?,5.7%,-0.8%,22.4µM*,-0.2%
CC(C)CCNC(=O)Cn1c(-c2cccs2)cc2cc(F)ccc21,/,/,/,/,31.6µM*,/
O=C1CSC(c2cn(-c3ccccc3)nc2-c2cc3ccccc3oc2=O)N1Cc1ccccc1 (centres undefined),-0.6,-2.6%,-15.7%,-0.1%,28.2µM*,28.5%
CCN(CC)c1ccc2cc(-c3nc4ccccc4[nH]3)c(=O)oc2c1,-108.2*,32.9%,-10.3%,2.6%,-2.4%,1.2%
COc1ccc(Cl)cc1C(=O)O/N=C(\N)c1ccccn1,28.7,?,10µM*,-0.8%,10.7%,8.3%
CN1CCc2c(sc(N)c2C(N)=O)C1,6.6,11.5%,/,-0.4%,20µM*,-4.4%
COc1ccc(NC(=O)CSc2nc3ccccc3n2CC(=O)N(C)C2CCCCC2)cc1,/,/,/,/,-1.0%,/
CCCC[C@]12Cc3ccccc3C(O1)c1c(cc(-c3ccccc3)oc1=O)O2,/,/,/,-0.2%[9.22 µM],/,0.1%[9.22 µM]
CC(=O)OCC(NC(=O)C1CCCN1C(=O)OC(C)(C)C)C1OC(n2cc(F)c(=O)[nH]c2=O)C(OC(C)=O)C1OC(C)=O (centres undefined),20.7,/,/,/,/,/
COc1ccc(OC)c(CNC(=O)Cn2nc(C)c3nn(-c4ccc(Cl)cc4)c(C)c3c2=O)c1,/,/,/,/,4.2%,/
Cc1cccc(NC(=O)C(c2ccccc2)N2Cc3ccccc3C2=O)c1C (centres undefined),/,/,/,/,0.7%,/
O=c1cc(-c2ccc(F)cc2)oc2ccccc12,-5.2,/,-2.2%,/,1.3%,/
CC12CCC(=O)N1c1c(sc3nc(N4CCOCC4)c4c(c13)CCCC4)C(=O)N2 (centres undefined),-15.1,-4.3%,2.4%,-1.9%,25.1µM*,-4.4%
CC(C)CC(=O)Nc1ccc(C(=O)NN2C(=O)c3ccccc3C2=O)cc1,-11.7,-0.8%,4.6%,-0.5%,31.6µM*,-2.2%
COc1cc2[nH]c3c(Cl)ncnc3c2cc1OC,-0.8,-3.1%,?,-0.7%,?,-6.4%
O=C(CNc1cccc2ccccc12)N/N=C/c1ccc([N+](=O)[O-])o1,-96.1*,17.7%,?,-0.5%,0.1%,18.8%
O=C(Nc1cccc(-c2cn3ccccc3n2)c1)C1CC1,-0.4,4.8%,/,-0.7%,28.2µM*,0.4%
COC(=O)c1ccc(-c2ccc(OC)c(C3C4C=CCC(C)C4C(=O)N3Cc3ccccc3)c2)cc1 (centres undefined),-17.5,/,/,/,/,/
FC(F)(F)c1nnc2sc(-c3ccccn3)nn12,1.6,-5.6%,3.8%,-0.1%,2.4%,3.6%
O=C(CN1C(=O)COc2ccc(S(=O)(=O)N3CCCCCC3)cc21)NCCc1ccccc1,/,/,/,/,-2.7%,/
COc1ccccc1NC(=O)NCc1cccn1Cc1ccccc1,/,/,/,/,-3.0%,/
Cc1nn(C(=O)c2ccc(Br)cc2)c(C)c1S(=O)(=O)N1CCOCC1,/,/,/,/,-0.9%,/
Cc1nc2cc(NS(=O)(=O)c3c(C)c(C)cc(C)c3C)ccc2s1,10.4,-5.2%,-5.5%,0.0%,2.4%,35.5µM*
CCOc1ncccc1C(=O)OC(C)C(=O)Nc1ccc(Cl)cn1 (centres undefined),6.0,-1.1%,11.3%,0.1%,-2.0%,29.5%
SMILES,Giardia killer,p53 reactivation,uPA generation,B2AR arrestin,ClpP mod,Mito fusion act
CCN(CC)S(=O)(=O)c1ccc2c(c1)c(=O)c(C(=O)NCc1ccc(Cl)cc1)cn2C,/,/,/,/,-7.6%,/
N#Cc1ncc(-c2ccc3c(c2)OCCOCCOCCOCCOCCO3)nc1C#N,15.0,-23.8%,-1.8%,-1.7%,31.6µM*,20µM*
Cc1ccccc1NC(=O)c1c(C)oc2ccc(O)c(CN3CCC(C)CC3)c12,/,/,/,/,1.5%,/
COc1ccc2oc(C(=O)OCC(=O)N(C)Cc3ccccc3)c(C)c2c1,3.7,-3.1%,-14.1%,0.1%,28.2µM*,8.5%
CC(OC(=O)Cc1ccsc1)C(=O)Nc1ccc(Cl)cn1 (centres undefined),?,-5.0%,7.3%,0.0%,25.1µM*,-6.0%
Cc1nc(N2CCN(C(=O)c3ccco3)CC2)c2c3c(sc2n1)CCCC3,0.2,-14.1%,-18.4%,0.5%,-6.8%,10.6%
COC(=O)c1oc2ccc(OC)cc2c1N,-5.8,?,/,0.3%,15.8µM*,-0.3%
CCCCOc1ccccc1C1C(C(=O)OC)=CN(CC)C=C1C(=O)OC,32.6,-0.1%,8.2%,0.3%,14.1µM*,13.9%
CCCN1C(=O)C(=O)c2cc(C)ccc21,7.5,16.7%,3.16µM*,-1.3%,-4.7%,/
CCCc1cc(=O)oc2c(C)c(OCc3nn[nH]n3)ccc12,17.7,-6.7%,-2.5%,-0.7%,3.8%,0.0%
CC(C)Cn1c(/C=C/c2ccccc2)nc2ccccc21,-25.8,?,-10.5%,0.1%,7.08µM*,?
CC(=O)c1ccc(N=Nc2ccc(N)cc2)cc1,10.3,-5.6%,3.98µM*,-0.3%,-0.8%,-3.6%
CCC1CCCCN1c1cc(C)nc2cc(-c3cccc(C)c3)nn12 (centres undefined),18.9,6.4%,5.4%,0.2%,28.2µM*,?
NC(=O)c1c(N)sc2c1CCCC2,3.4,14.9%,-3.3%,3.2%,-8.2%,6.3%
N#Cc1ncc(-c2ccc3c(c2)OCCOCCOCCOCCO3)nc1C#N,4.3,26.4%,-7.4%,-0.5%,1.5%,-2.6%
COc1cc(-c2c(-c3ccc4c(c3)OCO4)noc2-c2ccsc2)cc(OC)c1OC,/,/,/,/,-1.6%,/
O=S(=O)(c1cccc(C(F)(F)F)c1)n1c(/C=C/c2ccccc2)nc2ccccc21,/,/,/,/,4.8%,/
COc1ccccc1C(=O)NCCC(=O)NNC(=O)c1ccccc1O,-9.0,-3.0%,12.7%,0.1%,25.1µM*,2.2%
CCc1cc(=O)oc2c(C)c(OC(C)C(=O)NCC3CCC(C(=O)O)CC3)ccc12 (centres undefined),-8.3,/,8.8%,-1.1%,4.8%,0.7%
C=C1C=C(C(F)(F)F)n2ncc(C(=O)NCc3ccc(F)cc3)c2N1,/,/,/,/,-3.2%,/
CCc1ccc(OCC(=O)NC(=S)Nc2ccc(Br)c(C)n2)cc1,7.2,-0.3%,17.1%,0.0%,-1.0%,-2.7%
CCOc1ccc(-n2nc(CO)c(C(=O)NCc3ccccn3)n2)cc1,/,/,/,/,11.2µM*,/
CCC(Oc1ccc(F)cc1)C(=O)Nc1nc(-c2ccc(F)cc2)ns1 (centres undefined),/,/,/,/,-0.1%,/
COc1ccc2[nH]c(=O)c(CN(CCCN3CCOCC3)C(=O)NCc3ccccc3)cc2c1,8.1,-0.9%,3.2%,-0.1%,15.8µM*,0.1%
C/C(=N/NC(=O)c1ccncc1)c1cc2ccc(O)cc2oc1=O,-0.2,-1.7%,-1.9%,-0.1%,31.6µM*,0.8%
